# Results filed as inconclusive are left out. Calls of active or inactive are those of the source. Calls follow the shape of the dose curve; as a rule, active = well fitted curve in the direction sought with a large enough effect; inconclusive = small, poorly fitted or top-dose-only effect, or another doubt; inactive = no such curve, though single readings can be large; an effect the other way counts as inactive or inconclusive.
# What was measured:
# [1] = Quantitative High-Throughput drug screen in 47 multiple myeloma cell lines against the NCATS MIPE library collection: JIM3_ECACC cell viability assay (AID 1918963; also: nearly all actives have a fitted effect of over 35% in size)
# How it was run: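 Approved and investigational drugs from MIPE 4.0 were added by pin tool to 500 cells per well. After 48 hours at 37C, ATP-based CellTiter-Glo luminescence indicated remaining viability.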
# [2] = Quantitative High-Throughput drug screen in 47 multiple myeloma cell lines against the NCATS MIPE library collection: JIM1_ECACC cell viability assay (AID 1918964)
# How it was run: (§1)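 CellTiter-Glo luminescence (ATP) after 48 h compound exposure, 37C/5% CO2; 500 cells/well; MIPE 4.0 approved/investigational drugs pinned in; DMSO = 100%, media only = 0% viability.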
# [3] = Quantitative High-Throughput drug screen in 47 multiple myeloma cell lines against the NCATS MIPE library collection: INA6_PLB cell viability assay (AID 1918965; also: nearly all actives have a fitted effect of over 55% in size)
# How it was run: (§2)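 Inhibition of cell viability is measured here. Each line was plated at 500 cells per well, treated with MIPE 4.0 drugs, kept 48 hours at 37C, then assayed for ATP content by CellTiter-Glo luminescence.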
# [4] = Quantitative High-Throughput drug screen in 47 multiple myeloma cell lines against the NCATS MIPE library collection: JJN3_DSMZ cell viability assay (AID 1918966; also: nearly all actives have a fitted effect of over 50% in size)
# How it was run: as §1
# [5] = Quantitative High-Throughput drug screen in 47 multiple myeloma cell lines against the NCATS MIPE library collection: H1112_PLB cell viability assay (AID 1918967; also: nearly all actives have a fitted effect of over 30% in size)
# How it was run: as §1
# [6] = Quantitative High-Throughput drug screen in 47 multiple myeloma cell lines against the NCATS MIPE library collection: Karpas25_ECACC cell viability assay (AID 1918968; also: nearly all actives have a fitted effect of over 35% in size)
# How it was run: as §1
# [7] = Quantitative High-Throughput drug screen in 47 multiple myeloma cell lines against the NCATS MIPE library collection: KMS27_JCRB cell viability assay (AID 1918970); conditions: KMS27 myeloma cells, CellTiter-Glo ATP viability, 48 h; viability (% of DMSO): at 45.8 µM (top of the series); also: nearly all actives have a fitted effect of over 30% in size
# How it was run: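 Myeloma cells (500 per well) were exposed to MIPE 4.0 compounds for 48 h at 37 °C, 5% CO2; viability was read as ATP luminescence with CellTiter-Glo, normalized to DMSO-only (100%) and media-only (0%) wells.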
# [8] = Quantitative High-Throughput drug screen in 47 multiple myeloma cell lines against the NCATS MIPE library collection: KMS12BM_JCRB cell viability assay (AID 1918971); also: nearly all actives have a fitted effect of over 35% in size
# How it was run: (§3)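 Viability readout: CellTiter-Glo luminescence following 5 min room-temperature incubation with reagent. Prior exposure: 48 h, 37C, humidified 5% CO2, 500 cells per well.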
# [9] = Quantitative High-Throughput drug screen in 47 multiple myeloma cell lines against the NCATS MIPE library collection: KMS20_JCRB cell viability assay (AID 1918973); also: nearly all actives have a fitted effect of over 45% in size
# How it was run: as §1
# [10] = Quantitative High-Throughput drug screen in 47 multiple myeloma cell lines against the NCATS MIPE library collection: KMS21BM_JCRB cell viability assay (AID 1918974); conditions: ATP luminescence, 48 h; viability: at 45.8 µM (top of the series)
# How it was run: as §1
# [11] = Quantitative High-Throughput drug screen in 47 multiple myeloma cell lines against the NCATS MIPE library collection: KMS26_JCRB cell viability assay (AID 1918975); also: nearly all actives have a fitted effect of over 45% in size
# How it was run: as §3
# [12] = Quantitative High-Throughput drug screen in 47 multiple myeloma cell lines against the NCATS MIPE library collection: NCIH929_DSMZ cell viability assay (AID 1918978); also: nearly all actives have a fitted effect of over 35% in size
# How it was run: (§4)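 ATP-based luminescence (CellTiter-Glo, 5 min RT incubation) quantified surviving cells following two days' treatment with MIPE 4.0 agents at 37 °C, 5% CO2.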
# [13] = Quantitative High-Throughput drug screen in 47 multiple myeloma cell lines against the NCATS MIPE library collection: OCIMY1_PLB cell viability assay (AID 1918979); also: nearly all actives have a fitted effect of over 35% in size
# How it was run: as §4
# [14] = Quantitative High-Throughput drug screen in 47 multiple myeloma cell lines against the NCATS MIPE library collection: MM1S_ATCC cell viability assay (AID 1918980); also: nearly all actives have a fitted effect of over 45% in size
# How it was run: as §4
# [15] = Quantitative High-Throughput drug screen in 47 multiple myeloma cell lines against the NCATS MIPE library collection: MM1R_ATCC cell viability assay (AID 1918981); also: nearly all actives have a fitted effect of over 35% in size
# How it was run: as §4
# [16] = Quantitative High-Throughput drug screen in 47 multiple myeloma cell lines against the NCATS MIPE library collection: MMM1_PLB cell viability assay (AID 1918976); also: nearly all actives have a fitted effect of over 35% in size
# How it was run: as §4
# [17] = Quantitative High-Throughput drug screen in 47 multiple myeloma cell lines against the NCATS MIPE library collection: MOLP8_DSMZ cell viability assay (AID 1918977); also: nearly all actives have a fitted effect of over 45% in size
# How it was run: as §4
# [18] = Quantitative High-Throughput drug screen in 47 multiple myeloma cell lines against the NCATS MIPE library collection: KMS12PE_JCRB cell viability assay (AID 1918972); also: nearly all actives have a fitted effect of over 30% in size
# How it was run: as §2
# Potency is read from the fitted curve at half-maximal effect.
SMILES,Potency [1],Potency [2],Potency [3],Potency [4],Potency [5],Potency [6],Potency [7],Potency [8],Potency [9],Potency [10],Potency [11],Potency [12],Potency [13],Potency [14],Potency [15],Potency [16],Potency [17],Potency [18]
COc1cc([C@@H]2c3cc4c(cc3[C@@H](O[C@@H]3O[C@@H]5CO[C@@H](c6cccs6)O[C@@H]5[C@H](O)[C@@H]3O)[C@H]3COC(=O)[C@H]23)OCO4)cc(OC)c1O,833 nM (active),209 nM (active),46.9 nM (active),13200 nM (active),590 nM (active),1870 nM (active),132 nM (active),1320 nM (active),418 nM (active),1870 nM (active),16600 nM (active),14800 nM (active),8330 nM (active),59 nM (active),74.3 nM (active),–,–,–
COC1=C2C[C@@H](C)C[C@H](OC)[C@@H](O)[C@@H](C)C=C(C)[C@H](OC(N)=O)[C@@H](OC)C=CC=C(C)C(=O)NC(=CC1=O)C2=O,209 nM (active),7430 nM (active),148 nM (active),66.2 nM (active),1870 nM (active),118 nM (active),–,118 nM (active),41.8 nM (active),–,–,118 nM (active),166 nM (active),59 nM (active),37.2 nM (active),1050 nM (active),41.8 nM (active),–
COc1ccc2c(c1OC)C(=O)OC2[C@H]1c2c(cc3c(c2OC)OCO3)CCN1C (stereo not given in full),83.3 nM (active),1 nM (active),52.6 nM (active),5260 nM (active),235 nM (active),235 nM (active),132 nM (active),41.8 nM (active),–,148 nM (active),3320 nM (active),1870 nM (active),–,332 nM (active),–,–,6620 nM (active),105 nM (active)
C[C@@]12C[C@@]3(O)O[C@@H](O1)[C@]1(COC(=O)c4ccccc4)[C@@H]3C[C@@]12O[C@@H]1O[C@H](CO)[C@@H](O)[C@H](O)[C@@H]1O,inactive,inactive,–,–,inactive,inactive,inactive,–,–,–,inactive,inactive,–,–,–,–,–,–
CCNC(=O)c1cc2c(-c3cc(OCCN4CCCC4)c(Cl)cc3Cl)nc(N)nc2s1,935 nM (active),469 nM (active),590 nM (active),2350 nM (active),6620 nM (active),833 nM (active),–,1480 nM (active),1660 nM (active),–,2350 nM (active),935 nM (active),3320 nM (active),1660 nM (active),2090 nM (active),–,743 nM (active),418 nM (active)
CC(=O)N1CCN(c2ccc(OCc3nn(C)c(C)c3-c3cccc4c(CCCOc5cccc6ccccc56)c(C(=O)O)n(Cc5cccnc5)c34)cc2)CC1,3320 nM (active),469 nM (active),33.2 nM (active),–,132 nM (active),83.3 nM (active),74.3 nM (active),–,52.6 nM (active),–,3720 nM (active),33.2 nM (active),–,37.2 nM (active),1050 nM (active),–,16600 nM (active),469 nM (active)
CCCCCN=C(N)NN=Cc1c[nH]c2ccc(OC)cc12,5260 nM (active),1480 nM (active),526 nM (active),–,–,–,–,6620 nM (active),–,–,10500 nM (active),13200 nM (active),–,–,–,–,–,–
O=C1c2cccc(O)c2C(=O)c2c(O)cc(CO)cc21,inactive,inactive,–,–,inactive,–,inactive,–,inactive,–,inactive,–,inactive,inactive,inactive,–,–,inactive
CN(CC(=O)N(Cc1ccc(C2CCCCC2)cc1)c1ccc(C(=O)O)c(O)c1)S(=O)(=O)c1c(F)c(F)c(F)c(F)c1F,9350 nM (active),3320 nM (active),6620 nM (active),18700 nM (active),18700 nM (active),5260 nM (active),–,29600 nM (active),6620 nM (active),–,20900 nM (active),4180 nM (active),33200 nM (active),7430 nM (active),8330 nM (active),20900 nM (active),18700 nM (active),7430 nM (active)
COc1ccc2cc([S+]([O-])Cc3ncc(C)c(OC)c3C)nc2c1,inactive,inactive,–,inactive,inactive,16600 nM (active),–,inactive,inactive,–,–,inactive,inactive,inactive,inactive,–,–,–
CCOC(=O)C1=C(C)NC(=S)NC1c1cccc(O)c1 (stereo not given),37.2 nM (active),296 nM (active),26.4 nM (active),–,–,29.6 nM (active),46.9 nM (active),66.2 nM (active),–,–,–,37.2 nM (active),–,41.8 nM (active),29.6 nM (active),–,37.2 nM (active),372 nM (active)
C[C@@H](Cc1cc2c(c(C(N)=O)c1)N(CCCO)CC2)NCCOc1ccccc1OCC(F)(F)F,inactive,inactive,–,inactive,inactive,–,inactive,–,–,–,inactive,–,–,–,inactive,–,inactive,–
Cc1cnc(Nc2ccc(N3CCN(C)CC3)cc2)nc1Nc1cccc(S(=O)(=O)NC(C)(C)C)c1,3720 nM (active),662 nM (active),418 nM (active),2960 nM (active),5900 nM (active),1660 nM (active),–,2640 nM (active),7430 nM (active),148 nM (active),6620 nM (active),2350 nM (active),–,3320 nM (active),5260 nM (active),2960 nM (active),2090 nM (active),–
